Inconclusive results are not listed. Activity calls are given as the source filed them. Calls follow the shape of the dose curve; as a rule, active = well fitted curve in the direction sought with a large enough effect; inconclusive = small, poorly fitted or top-dose-only effect, or another doubt; inactive = no such curve, though single readings can be large; an effect the other way counts as inactive or inconclusive.
Tests used:
[1] = qHTS of pediatric cancer cell lines to identify multiple opportunities for drug repurposing: Primary screen for NB1643 cells (AID 1347099); also: nearly all actives have a fitted effect of over 50% in size; also: potency is read from the fitted curve at half-maximal effect
Outline: (§1)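 ATP-based luminescence (CellTiter-Glo) quantifies viability after a 48-hour exposure. Compounds are dosed across 8 or 11 final concentrations; DMSO and 2.3 µM bortezomib serve as controls.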

[2] = qHTS of pediatric cancer cell lines to identify multiple opportunities for drug repurposing: Primary screen for LAN-5 cells (AID 1347100); also: potency is read from the fitted curve at half-maximal effect
Outline: (§2)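 Cells (500-1,000/well) in growth media were settled 5 h at 37 degrees C, then given compounds for 48 h. Viability was read as CellTiter-Glo luminescence. Primary runs used MIPE at 11 points (0.78 nM-46 µM) and NPC at 8 points (0.59 nM-46 µM); follow-ups used 11 points.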

[3] = qHTS of pediatric cancer cell lines to identify multiple opportunities for drug repurposing: Primary screen for Rh18 cells (AID 1347102); also: nearly all actives have a fitted effect of over 65% in size; also: potency is read from the fitted curve at half-maximal effect
Outline: as §2

[4] = qHTS of pediatric cancer cell lines to identify multiple opportunities for drug repurposing: Primary screen for OHS-50 cells (AID 1347103); also: nearly all actives have a fitted effect of over 40% in size; also: potency is read from the fitted curve at half-maximal effect
Outline: (§3)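 Cells (500-1,000/well) rested 5 h, then received compounds for 48 h; metabolically active cells were measured by CellTiter-Glo luminescence. Final concentrations spanned up to 46 µM (MIPE, 11-point) or 0.59 nM-46 µM (NPC, 8-point) in primary screens, 11-point in follow-ups.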

[5] = qHTS of pediatric cancer cell lines to identify multiple opportunities for drug repurposing: Primary screen for RD cells (AID 1347104); also: nearly all actives have a fitted effect of over 55% in size
Outline: as §1

[6] = qHTS of pediatric cancer cell lines to identify multiple opportunities for drug repurposing: Primary screen for MG 63 (6-TG R) cells (AID 1347105); also: nearly all actives have a fitted effect of over 50% in size; also: potency is read from the fitted curve at half-maximal effect
Outline: as §1

[7] = qHTS of pediatric cancer cell lines to identify multiple opportunities for drug repurposing: Primary screen for control Hh wild type fibroblast cells (AID 1347106);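 also: series mostly up to about 46 µM; a drop in luminescence marks cytotoxicity and a rise apparent proliferation; nearly all actives have a fitted effect of over 55% in size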
Outline: as §2

[8] = qHTS of pediatric cancer cell lines to identify multiple opportunities for drug repurposing: Primary screen for Rh41 cells (AID 1347108);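 also: series mostly up to about 46 µM; luminescence drop marks cytotoxic hits; nearly all actives have a fitted effect of over 70% in size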
Outline: as §1

[9] = qHTS of pediatric cancer cell lines to identify multiple opportunities for drug repurposing: Primary screen for Rh30 cells (AID 1347107); also: series mostly up to about 46 µM; nearly all actives have a fitted effect of over 75% in size
Outline: as §2

[10] = qHTS of pediatric cancer cell lines to identify multiple opportunities for drug repurposing: Primary screen for BT-12 cells (AID 1347101); also: nearly all actives have a fitted effect of over 25% in size; also: potency is read from the fitted curve at half-maximal effect
Outline: as §3

Measured: Potency

Cc1cc(NS(=O)(=O)c2ccc(N)cc2)nc(C)n1
not listed: [9] | [10]
inactive: all other assays above

COc1cc(NS(=O)(=O)c2ccc(N)cc2)ncn1
not listed: [9] | [10]
inactive: all other assays above

NCCNC(=O)c1ccc(Cl)cn1
not listed: [9] | [10]
inactive: all other assays above

CCN(CC)CCOC(=O)C1(c2ccccc2)CCCC1
not listed: [10]
inactive: all other assays above

CCCN(CCc1cccs1)[C@H]1CCc2c(O)cccc2C1
not listed: [3] | [4] | [7]
inactive: all other assays above

O=C1C(O)=C(O)C(=O)C(O)=C1O
not listed: [10]
inactive: all other assays above

CN1CCN(c2cc3c(cc2F)c(=O)c(C(=O)O)cn3-c2ccc(F)cc2)CC1
not listed: [9] | [10]
inactive: all other assays above

CCOC(=O)[C@H](CCc1ccccc1)N[C@@H](C)C(=O)N1[C@H](C(=O)O)C[C@@H]2CCC[C@@H]21
not listed: [10]
inactive: all other assays above

CC(C)n1c(/C=C/[C@@H](O)C[C@@H](O)CC(=O)O)c(-c2ccc(F)cc2)c2ccccc21
active: [1] 10.6 µM | [3] 7.5 µM | [4] 6.92 µM | [6] 0.841 µM
inactive: [2]

FC(F)(F)C(F)(F)C(F)(F)C(F)(F)C(F)(F)C(F)(F)C(F)(F)C(F)(F)Br
not listed: [10]
inactive: all other assays above

CN(C)CCOC(c1ccc(Cl)cc1)c1ccccn1 (stereo not given)
not listed: [7] | [10]
inactive: all other assays above

O=C(NCCc1c[nH]c2ccccc12)c1cccnc1
not listed: [3] | [5]
inactive: all other assays above

O=c1[nH]c(=O)n([C@H]2C[C@H](O)[C@@H](CO)O2)cc1F
inactive: [1] | [3] | [4] | [6] | [7]
active: [2] 1.33 µM

C=C[C@@]1(C)CC(=O)[C@]2(O)[C@@]3(C)[C@@H](O)CCC(C)(C)[C@@H]3[C@H](O)[C@H](OC(C)=O)[C@@]2(C)O1
not listed: [3] | [4] | [10]
inactive: all other assays above

CCOC(=O)C(C#N)=C(c1ccccc1)c1ccccc1
not listed: [4] | [10]
inactive: all other assays above

CC(C)[N+](C)(C)CC(O)COc1cccc2ccccc12 (stereo not given)
not listed: [4] | [9] | [10]
inactive: all other assays above

O=C1C(CCS(=O)c2ccccc2)C(=O)N(c2ccccc2)N1c1ccccc1 (stereo not given)
not listed: [5] | [10]
inactive: all other assays above

CCO[C@@H]1O[C@H](C(COCc2ccccc2)OCc2ccccc2)[C@H](OCc2ccccc2)[C@H]1O (stereo not given in full)
inactive: [1] | [2] | [3]
active: [6] 10.6 µM

CCCCCCCCCCCCOCCOCCOCCOCCOCCOCCOCCOCCOCCO
active: [10] 6.92 µM | [4] 15.5 µM
inactive: [1] | [3] | [7] | [9]

Nc1nc(N)c(-c2ccccc2)s1
not listed: [3] | [10]
inactive: all other assays above

CCCCCCCCCCCCSCCOCCO
not listed: [2] | [4]
inactive: all other assays above

CC(C)(C)CC(C)(C)c1ccc(O)c(-n2nc3ccccc3n2)c1
not listed: [4] | [10]
inactive: all other assays above

CCOC(=O)[C@@](C)(N)Cc1ccc(O)c(O)c1
inactive: [2] | [3] | [7]
active: [1] 23.7 µM

C[N+]1(CC2COC(c3ccccc3)(C3CCCCC3)O2)CCCCC1 (stereo not given)
not listed: [4] | [5] | [10]
inactive: all other assays above

Cc1ccc2c(Br)cc(Br)c(O)c2n1
active: [1] 15 µM | [2] 11.9 µM | [4] 11 µM | [6] 13.3 µM

CO[C@H]1C=CO[C@@]2(C)Oc3c(C)c(O)c4c(O)c(c(/C=N/N5CCN(C)CC5)c(O)c4c3C2=O)NC(=O)/C(C)=C\C=C[C@H](C)[C@H](O)[C@@H](C)[C@@H](O)[C@@H](C)[C@H](OC(C)=O)[C@@H]1C
not listed: [3] | [7] | [10]
inactive: all other assays above

CCCCNc1ccc(C(=O)OCCOCCOCCOCCOCCOCCOCCOCCOCCOC)cc1
not listed: [4] | [9] | [10]
inactive: all other assays above

Source: PubChem BioAssay (NCATS)
